The source of these data is PubChem BioAssay (NCI).

The panel holds about 83,000 compounds, 20% with a hit somewhere; the sample as a whole holds those more often.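 In brief: 96-well plates, 48 h treatment, single concentration, percent growth endpoint.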 Values without a mark were called inactive. Activity calls are given as the source filed them. The calls were made as follows: active = growth percent below 10; inactive = the rest.

Among the test systems are HCT-15 colon; HT29 colon; SNB-75 CNS; SNB-19 CNS; U251 CNS; PC-3 prostate; SK-MEL-5 melanoma; UACC-62 melanoma; LOX IMVI melanoma; SK-MEL-28 melanoma; SK-MEL-2 melanoma; EKVX NSCLC; SN12C renal; UO-31 renal; TK-10 renal; A498 renal; CCRF-CEM leukemia; MOLT-4 leukemia; ACHN renal; CAKI-1 renal.
Holding throughout (experiment): NCI-60 one-dose screen, 48 h (100 = growth as untreated, 0 = no growth, -100 = all killed)
Holding throughout (details): 10 µM unless noted

Consider `COc1cc2c(cc1OC)-c1ccc3cc4c(cc3c1N(CCN1CCCC1)C2)OCO4`, for which the growth with HCT-15 colon was 40.6%; in the assay with HT29 colon, -51.2% (active); in the assay on SNB-75 CNS, -3.1% (active); in the assay with SNB-19 CNS, -5.63% (active); in the assay with U251 CNS, -55.7% (active); in the assay on PC-3 prostate, 2.3% (active). Also, the growth in the assay with SK-MEL-5 melanoma was 26.4%; in the assay on UACC-62 melanoma, 36.1%; with LOX IMVI melanoma, -79% (active); in the assay on SK-MEL-28 melanoma it was 77.2%; in the assay on SK-MEL-2 melanoma, 57.9%; with EKVX NSCLC, 36.3%. In addition, the growth with SN12C renal is -29.9% (active); with UO-31 renal, 32.7%; with TK-10 renal it was 34.2%; in the assay on A498 renal it was -2.77% (active); in the assay with CCRF-CEM leukemia, -5.95% (active); with MOLT-4 leukemia, 2.96% (active).
As for `OC(CBr)c1ccnc2ccccc12` (stereo not given), the growth in the assay on HCT-15 colon was 103%; in the assay with HT29 colon it was 85.1%; with SNB-75 CNS, 94.8%; with SNB-19 CNS, 104%; in the assay on U251 CNS, 95.8%; with PC-3 prostate, 88.8%. Also, the growth with SK-MEL-5 melanoma was 106%; in the assay with UACC-62 melanoma it was 95.1%; in the assay with LOX IMVI melanoma it was 96.3%; in the assay on SK-MEL-28 melanoma, 109%; in the assay on SK-MEL-2 melanoma, 93.3%; in the assay with EKVX NSCLC, 103%. For the same compound, the growth is 99.6% with SN12C renal; 83.4% in the assay with UO-31 renal; 89.4% in the assay on TK-10 renal; 102% with A498 renal; 76.8% in the assay on CCRF-CEM leukemia; 93.8% in the assay with MOLT-4 leukemia.
For the compound `CCn1nc(C#Cc2c(C)ccc3c(Nc4ccc(Cl)cc4)nccc23)c2c(N)ncnc21`, the growth in the assay on HCT-15 colon was 23.3%; in the assay on HT29 colon, 2.98% (active); in the assay on SNB-75 CNS, -8.46% (active); in the assay on SNB-19 CNS it was 9% (active); in the assay on U251 CNS it was 26%; in the assay with PC-3 prostate, 18.9%. Also, the growth in the assay on SK-MEL-5 melanoma is -43.9% (active); in the assay with UACC-62 melanoma it was -4.21% (active); in the assay on LOX IMVI melanoma, 11.3%; in the assay on SK-MEL-28 melanoma, 0.371% (active); with SK-MEL-2 melanoma it was -50.8% (active); in the assay with EKVX NSCLC, 36.6%. In addition, the growth is 15.6% in the assay with SN12C renal; 8.45% (active) in the assay with UO-31 renal; 8.02% (active) with ACHN renal; 18.8% with CAKI-1 renal; 11.7% in the assay on A498 renal; 10.5% in the assay on CCRF-CEM leukemia. In addition, the growth in the assay with MOLT-4 leukemia was 20.9%.
Consider `COc1cccc(CCC2CCCN(c3cc(C)nc(N)n3)C2)c1` (stereo not given), for which the growth in the assay with HCT-15 colon was 21.9%; in the assay on HT29 colon, 4.64% (active); in the assay on SNB-75 CNS, 25.9%; in the assay on SNB-19 CNS, 23.8%; in the assay on U251 CNS, 15%; in the assay on PC-3 prostate, 20.2%. The growth is 18.2% in the assay on SK-MEL-5 melanoma; 29.3% with UACC-62 melanoma; 17% in the assay on LOX IMVI melanoma; 50.2% with SK-MEL-28 melanoma; 29.1% in the assay on SK-MEL-2 melanoma; 41.4% with EKVX NSCLC. For the same compound, the growth in the assay with SN12C renal is 34.1%; in the assay on UO-31 renal, 35.7%; in the assay on TK-10 renal, 37.5%; in the assay on A498 renal it was -2.99% (active); in the assay on MOLT-4 leukemia, 27.5%.
As to `Cc1cc(=O)[nH]c(N/N=C/c2cc(Br)ccc2O)n1`, the growth with HCT-15 colon was 30.5%; in the assay on HT29 colon it was 58.9%; in the assay on SNB-75 CNS, 62.9%; in the assay on SNB-19 CNS it was 40.6%; with U251 CNS it was 26.8%; with PC-3 prostate it was 56.8%. In addition, the growth in the assay with SK-MEL-5 melanoma is 26.3%; in the assay with UACC-62 melanoma it was 4.29% (active); in the assay with LOX IMVI melanoma, 9.27% (active); in the assay with SK-MEL-28 melanoma it was 42.8%; with SK-MEL-2 melanoma, 26.9%; in the assay with EKVX NSCLC, 9.68% (active). For the same compound, the growth in the assay on SN12C renal is 48.1%; with UO-31 renal it was -3.92% (active); in the assay on ACHN renal, 14.5%; with CAKI-1 renal it was -5.73% (active); with A498 renal it was 42.2%; in the assay on MOLT-4 leukemia, 15.3%.
As for `CCOC(=O)C1C(=O)C=C(c2cnccn2)CC1c1ccc(OC)c(OC)c1` (stereo not given), the growth with HCT-15 colon is 98.9%; in the assay on HT29 colon it was 93.1%; in the assay on SNB-75 CNS, 105%; in the assay with SNB-19 CNS, 102%; with U251 CNS, 99.5%; with PC-3 prostate it was 70.4%. Further, the growth in the assay on SK-MEL-5 melanoma is 103%; in the assay on UACC-62 melanoma, 101%; in the assay with LOX IMVI melanoma it was 100%; with SK-MEL-28 melanoma, 102%; with SK-MEL-2 melanoma, 86.4%; in the assay with EKVX NSCLC, 101%. Besides, the growth in the assay with SN12C renal is 100%; with UO-31 renal it was 87.4%; with A498 renal, 119%; with CCRF-CEM leukemia it was 82.2%; in the assay on MOLT-4 leukemia, 73.2%.
Take `NS(=O)(=O)c1cn(-c2ncnc3nc[nH]c23)ccc1=O`: the growth with HCT-15 colon was 94%; in the assay on HT29 colon it was 101%; with SNB-75 CNS it was 75.4%; in the assay on SNB-19 CNS, 97.2%; with U251 CNS, 102%; with PC-3 prostate it was 96.1%. The growth with SK-MEL-5 melanoma was 97.6%; in the assay with UACC-62 melanoma, 89.7%; in the assay on LOX IMVI melanoma, 99.9%; in the assay with SK-MEL-28 melanoma it was 105%; in the assay on SK-MEL-2 melanoma, 95.4%; in the assay on EKVX NSCLC, 97.8%. In addition, the growth is 92.4% in the assay with SN12C renal; 78.2% with UO-31 renal; 99.2% with ACHN renal; 89.1% with A498 renal; 94.1% in the assay on CCRF-CEM leukemia; 99.5% in the assay on MOLT-4 leukemia.
As for `COc1cc2c(=O)n(CCCn3ccnc3)c3c4cc5c(cc4ccc3c2cc1OC)OCO5`, the growth was 10.1% in the assay with HCT-15 colon; -24% (active) with HT29 colon; 1.74% (active) in the assay with SNB-75 CNS; 19.3% in the assay with SNB-19 CNS; -2.14% (active) with U251 CNS; 11.6% in the assay with PC-3 prostate. For the same compound, the growth with SK-MEL-5 melanoma was -75.9% (active); in the assay on UACC-62 melanoma, -50.9% (active); in the assay with LOX IMVI melanoma, -62.4% (active); in the assay with SK-MEL-28 melanoma, 40.1%; in the assay with SK-MEL-2 melanoma, 22%; in the assay on EKVX NSCLC it was 21.3%. Moreover, the growth in the assay on SN12C renal was 16.9%; with UO-31 renal, -27.3% (active); in the assay on TK-10 renal, 35.3%; with A498 renal it was -75.6% (active); in the assay with MOLT-4 leukemia, 3.68% (active).
In the case of `COc1cc2c(cc1OC)-c1ccc3cc4c(cc3c1N(CCCN(C)C)C2)OCO4`, the growth is 52% in the assay on HCT-15 colon; 11.5% in the assay with HT29 colon; 44.1% in the assay on SNB-75 CNS; 25.3% with SNB-19 CNS; 18.2% with U251 CNS; 23% in the assay with PC-3 prostate. The growth was 43.9% in the assay on SK-MEL-5 melanoma; 44% in the assay on UACC-62 melanoma; 19.5% in the assay on LOX IMVI melanoma; 58.8% in the assay on SK-MEL-28 melanoma; 45.4% in the assay on SK-MEL-2 melanoma; 60% with EKVX NSCLC. Also, the growth in the assay with SN12C renal is 27.4%; in the assay with UO-31 renal, 38.7%; in the assay with TK-10 renal, 46.6%; with A498 renal, 8.3% (active); in the assay with CCRF-CEM leukemia, 20.5%; in the assay with MOLT-4 leukemia, 8.66% (active).
